Reference: PubChem BioAssay (NCATS)
Several values for one entry are separate records, joined by “and”; a condition that tells them apart may be missing. Identical values can stand only once. Records with an inconclusive call do not appear. Activity calls are given as the source filed them. Unless noted, the call rests on the fitted dose curve; in most records, active means well fitted curve in the direction sought with a large enough effect; inconclusive means small, poorly fitted or top-dose-only effect, or another doubt; inactive means no such curve, though single readings can be large; an effect the other way counts as inactive or inconclusive.

Key:
[1] = Cellular Toxicity (caspase-3) SHSY5Y (AID 657)
How it was run: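 Cells plated and incubated 5 h at 37 °C, dosed over a concentration range, incubated 16 h, then given Caspase-Glo 3/7 reagent for 1 h at room temperature before luminescence reading. Staurosporine (10 uM) defined full stimulation.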

[2] = Cellular Toxicity (caspase-3) BJ (AID 658)
How it was run: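 Readout: Caspase-Glo 3/7 luminescence increase in BJ cells after 16 hr treatment at 37 °C. Staurosporine and tamoxifen served as positive controls; AC50 values came from Hill modelling of data normalized to DMSO and 10 uM staurosporine.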

[3] = Cellular Toxicity (caspase-3) MRC-5 (AID 659)
How it was run: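 Concentration-dependent caspase 3/7 activation is measured in human normal lung fibroblasts (MRC-5) following 16-hour treatment. AC50 values come from standard Hill-equation modeling of luminescence normalized to DMSO and 10 uM staurosporine.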

[4] = Cellular Toxicity (caspase-3) Mesangial (AID 660);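 further: combined caspase 3 and 7 activity read by Caspase-Glo luminescence; cells exposed to compound for 16 h before the caspase read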
How it was run: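 Concentration-response qHTS: compound-induced rise in caspase 3/7 luminescence in human mesangial cells after 16 h, normalized to DMSO and 100 uM tamoxifen controls.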

[5] = Cellular Toxicity (caspase-3) SK-N-SH (AID 661)
How it was run: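 Caspase 3/7 activation is measured as a luminescence increase from aminoluciferin released by substrate cleavage in SK-N-SH cells after 16 hr compound treatment; values are AC50 from concentration-response curves.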

[6] = Cellular Toxicity (caspase-3) H-4-II-E (AID 663);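 further: 0% = DMSO basal and 100% = 100 µM tamoxifen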
How it was run: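 Apoptosis induction is scored as increased luminescence from caspase 3/7 substrate cleavage in rat hepatoma H-4-II-E cells exposed to compound for 16 hr. Activity is scaled between DMSO and 100 uM tamoxifen.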

[7] = Cellular Toxicity (caspase-3) N2a (AID 665); settings: N2a cells, luminescence, normalized: DMSO 0%, 10 µM staurosporine 100%; at 92.2 µM (top of the series);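 further: compound exposure lasted 16 h at 37 °C before readout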
How it was run: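 Plated mouse neuroblastoma N2a cells received titrated compounds for 16 h in complete medium. Caspase activity was then detected with a peptide-aminoluciferin luminescent reagent.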

[8] = MultiTox-Fluor Cytotoxicity Assay - LYMP1-001 - Dead Cells (AID 946)
How it was run: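 Seed 2500 LYMP1-001 cells/well, incubate 5 hr at 37 C; add compound, 16 hr at 37 C; add MultiTox-Fluor reagent, 60 min RT; read dead-cell fluorescence Ex/Em=485/520. Normalize to DMSO and 15 uM tetraoctylammonium bromide.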

[9] = Cell Viability - LYMP1-002 - Assay at 16 hr (AID 948);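 further: 0% = DMSO alone and full effect = 92 µM tetraoctylammonium bromide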
How it was run: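 Acute cytotoxicity is scored as a concentration-dependent fall in intracellular ATP in a human lymphoblastoid line (LYMP1-002) after 16 hr compound exposure at 37 C, measured by luciferase luminescence.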

[10] = MultiTox-Fluor Cytotoxicity Assay - LYMP1-003 - Dead Cells (AID 961); further: nearly all actives have a fitted effect of over 70% in size
How it was run: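 LYMP1-003 lymphoblastoid, 2500 cells/well, 5 hr settle then 16 hr cpd at 37 C; MultiTox-Fluor reagent 60 min RT; Ex/Em 485/520 dead-cell signal; norm. DMSO = 0%, 15 uM tetraoctylammonium bromide = 100%; Hill AC50.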

[11] = Cell Viability - LYMP1-003 - Assay at 24 hr (AID 963);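 further: plate controls were DMSO only for no effect and tetraoctylammonium bromide positive control for full effect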
How it was run: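 Acute toxicity in LYMP1-003 lymphoblastoid cells: 24 hr compound treatment at 37 C, ATP measured with CellTiter-Glo after 30 min at room temperature. AC50 derived by fitting the Hill equation to qHTS titrations.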

[12] = Cell Viability - LYMP2-003 (AID 965);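 further: cells exposed to compounds for 24 h before reading; 0% = DMSO only and full effect = 92 µM tetraoctylammonium bromide; nearly all actives have a fitted effect of over 50% in size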
How it was run: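 Acute cytotoxicity is scored as a concentration-dependent drop in intracellular ATP, measured by luciferase luminescence in human lymphoblastoid cells treated for 24 hours at 37 C. AC50 values derive from Hill-equation modelling.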

[13] = Cell Viability - LYMP2-015 (AID 971);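 further: cells exposed to compound for 24 h; 0% = DMSO only and full effect = 92 µM tetraoctylammonium bromide; nearly all actives have a fitted effect of over 55% in size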
How it was run: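 Acute toxicity was scored as a concentration-dependent drop in intracellular ATP in lymphoblastoid cells after 24 hr compound exposure in complete medium. Detection used CellTiter-Glo luciferase luminescence.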

[14] = Cell Viability - LYMP2-025 (AID 976);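 further: cells exposed to compound for 24 h at 37 °C; plate controls were DMSO only for no effect and tetraoctylammonium bromide control for full effect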
How it was run: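 In qHTS format, LYMP2-025 lymphoblastoid cells in complete culture medium received compound for 24 hr; ATP-based CellTiter-Glo signal gave viability, with AC50 derived by Hill equation.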

[15] = Cell Viability - LYMP2-006 (AID 978);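 further: cells exposed to compound for 24 hours; on the % scale 0 is the no-effect control and ±100 the full control effect; nearly all actives have a fitted effect of over 60% in size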
How it was run: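 Concentration-dependent loss of intracellular ATP in a human lymphoblastoid line after 24 hr treatment at 37 C was measured by CellTiter-Glo luminescence, with AC50 values obtained from standard Hill-equation modelling.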

[16] = Cell Viability - LYMP2-007 (AID 979);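 further: cells exposed to compound for 24 h before reading; 0% = DMSO only and the negative end = 92 µM tetraoctylammonium bromide; nearly all actives have a fitted effect of over 60% in size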
How it was run: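 Acute toxicity is scored as a concentration-dependent fall in intracellular ATP in human lymphoblastoid cells treated 24 hr at 37 C, measured by luciferase luminescence; Hill-equation modelling yields AC50.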

[17] = Cell Viability - LYMP2-008 (AID 980);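 further: cells exposed to compound for 24 h at 37 °C; on the % scale 0 is the no-effect control and ±100 the full control effect; nearly all actives have a fitted effect of over 60% in size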
How it was run: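 Acute cytotoxicity is scored as concentration-dependent loss of cellular ATP in a human lymphoblastoid line after 24 hr treatment at 37 C. ATP is quantified by luciferase luminescence.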

[18] = Cell Viability - LYMP2-014 (AID 983);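 further: cells exposed to compound for 24 h at 37 °C; plate controls were DMSO only for no effect and 92 µM tetraoctylammonium bromide for full effect; nearly all actives have a fitted effect of over 50% in size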
How it was run: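 Decrease in intracellular ATP after 24 hr treatment at 37 C, measured by luciferase luminescence, indicated cytotoxicity. Concentration-response data were fitted with the standard Hill equation to give AC50.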

[19] = Cell Viability - LYMP1-002 - Assay at 24 hr (AID 993); further: on the % scale 0 is the no-effect control and ±100 the full control effect
How it was run: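 qHTS, LYMP1-002 lymphoblastoid, 24 h cpd, 37 C, CellTiter-Glo ATP luminescence; AC50 via Hill eq.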

[20] = qHTS assay for small molecule agonists of the antioxidant response element (ARE) signaling pathway measured by Nrf2-dependant transcriptional activity (AID 720636; active means well fitted curve in the direction sought with a large enough effect in the repeat runs; an effect the other way counts as inactive or inconclusive;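 further: HepG2 cells with an ARE-driven luciferase reporter; % of control where 0% means no effect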)
How it was run: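 We exposed ARE-luc HepG2 cells, seeded in assay medium with 1% dialyzed FBS and allowed 6 hr to adhere, to test compounds overnight (16 hr, 37 C) before measuring luciferase with ONE-Glo.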

O=C(Cl)/C=C/C(=O)Cl
inactive: outcome [1] | outcome [2] | outcome [3] | outcome [4] | outcome [5] | outcome [6] | caspase-3 activation [7] -4.67% | Potency [8] | Potency [9] | Potency [10] | Potency [11] | Potency [12] | Potency [13] | Potency [14] | Potency [15] | Potency [16] | Potency [17] | Potency [18] | Potency [19] | outcome [20]

Nc1c(Cl)c(Cl)nc(C(=O)O)c1Cl
inactive: outcome [1] | outcome [2] | outcome [3] | outcome [4] | outcome [5] | outcome [6] | caspase-3 activation [7] -2.12% | Potency [8] | Potency [9] | Potency [10] | Potency [11] | Potency [12] | Potency [13] | Potency [14] | Potency [15] | Potency [16] | Potency [17] | Potency [18] | Potency [19] | outcome [20]

Oc1ccc(Cl)cc1Cl
inactive: outcome [1] | outcome [2] | outcome [3] | outcome [4] | outcome [5] | outcome [6] | caspase-3 activation [7] -0.627% | Potency [8] | Potency [9] | Potency [10] | Potency [11] | Potency [12] | Potency [13] | Potency [14] | Potency [15] | Potency [16] | Potency [17] | Potency [18] | Potency [19] | outcome [20]

CCC[CH2][Sn]([Cl])([Cl])[Cl]
inactive: outcome [1] | outcome [2] | outcome [3] | outcome [4] | outcome [5] | outcome [6] | caspase-3 activation [7] 0.958% | Potency [8] | Potency [9] | Potency [10] | Potency [11] | Potency [12] | Potency [13] | Potency [14] | Potency [15] | Potency [16] | Potency [17] | Potency [18] | Potency [19] | outcome [20]

ClC(Cl)=C(Cl)Cl
inactive: outcome [1] | outcome [2] | outcome [3] | outcome [4] | outcome [5] | outcome [6] | caspase-3 activation [7] 0.443% and 1.4% | Potency [8] | Potency [9] | Potency [10] | Potency [11] | Potency [12] | Potency [13] | Potency [14] | Potency [15] | Potency [16] | Potency [17] | Potency [18] | Potency [19] | outcome [20]

O=NN(CCO)CCO
inactive: outcome [1] | outcome [2] | outcome [3] | outcome [4] | outcome [5] | outcome [6] | caspase-3 activation [7] -1.3% | Potency [8] | Potency [9] | Potency [10] | Potency [11] | Potency [12] | Potency [13] | Potency [14] | Potency [15] | Potency [16] | Potency [17] | Potency [18] | Potency [19] | outcome [20]

CCOc1ccc(N)cc1
inactive: outcome [1] | outcome [2] | outcome [3] | outcome [4] | outcome [5] | outcome [6] | caspase-3 activation [7] 6.79% | Potency [8] | Potency [9] | Potency [10] | Potency [11] | Potency [12] | Potency [13] | Potency [14] | Potency [15] | Potency [16] | Potency [17] | Potency [18] | Potency [19] | outcome [20]

C=CC(=C)C
inactive: outcome [1] | outcome [2] | outcome [3] | outcome [4] | outcome [5] | outcome [6] | caspase-3 activation [7] -1.13% | Potency [8] | Potency [9] | Potency [10] | Potency [11] | Potency [12] | Potency [13] | Potency [14] | Potency [15] | Potency [16] | Potency [17] | Potency [18] | Potency [19] | outcome [20]

COc1ccc(N)cc1
inactive: outcome [1] | outcome [2] | outcome [3] | outcome [4] | outcome [5] | outcome [6] | caspase-3 activation [7] 1.03% and -0.467% | Potency [8] | Potency [9] | Potency [10] | Potency [11] | Potency [12] | Potency [13] | Potency [14] | Potency [15] | Potency [16] | Potency [17] | Potency [18] | Potency [19] | outcome [20]

CC(C)(c1ccccc1)c1ccc(O)cc1
inactive: outcome [1] | outcome [2] | outcome [3] | outcome [4] | outcome [5] | outcome [6] | caspase-3 activation [7] 1.43% | Potency [8] | Potency [9] | Potency [10] | Potency [11] | Potency [12] | Potency [13] | Potency [14] | Potency [15] | Potency [16] | Potency [17] | Potency [18] | Potency [19] | outcome [20]

OCC(Br)CBr (stereo not given)
inactive: outcome [1] | outcome [2] | outcome [3] | outcome [4] | outcome [5] | outcome [6] | caspase-3 activation [7] -2.35% | Potency [8] | Potency [9] | Potency [10] | Potency [11] | Potency [12] | Potency [13] | Potency [14] | Potency [15] | Potency [16] | Potency [17] | Potency [18] | Potency [19] | outcome [20]

S=C=Nc1cccc2ccccc12
inactive: outcome [1] | outcome [2] | outcome [3] | outcome [4] | outcome [5] | outcome [6] | caspase-3 activation [7] 0.808% | Potency [8] | Potency [9] | Potency [10] | Potency [11] | Potency [12] | Potency [13] | Potency [14] | Potency [15] | Potency [16] | Potency [17] | Potency [18] | Potency [19] | outcome [20]
